A short description of experiment [1]: P. berghei load reduction in hepatocytes – cell-based, HepG2, luciferase luminescence, HepG2 viability, primary screen (AID 624349).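 Also: 100% = mean of DMSO negative control wells on the same plate.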 To be noted: P. berghei liver stage in HepG2, luciferase luminescence, concentration not given here; parasite load remaining: stronger effect = lower value; viability: measured here: HepG2 viability without parasites.
Experiment [2] is described as follows: EMT-state selective cytotoxicity in co-culture – imaging, PC-3E GFP, TEM4-18 mCherry, primary screen (AID 1345086;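 active = compounds killing one labelled cell type while sparing the other, by normalised counts and ratio limits, not self-fluorescent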;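 as to all read-outs here: cells exposed to compound for 72 h before imaging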;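 as to red/green cell ratio (normalised): normalised mesenchymal count divided by normalised epithelial count so high means epithelial killing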). To be noted: PC-3E GFP / TEM4-18 mCherry co-culture, imaging cell counts, at 1 µM; for red/green cell ratio (normalised): actives lie on both sides, counts scaled to control wells, 1 = unselective.
Experiment [3] can be described thus: viability loss with induced miR-34 in A549 – imaging, A549 dox-inducible miR-34, nuclei and caspase counts, primary screen (AID 1347080;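 active = compounds whose cell count with miR-34 switched on is under 0.7 times the count with it off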). To be noted: A549 miR-34 inducible, Hoechst nuclei count, 48 h.
The nature of experiment [4]: blockers of cellular phospholipid synthesis – cell-based, LOPAC library, screen 4, primary screen (AID 1347384; call rule not given here). To be noted: animal cells, phospholipid biosynthesis inhibition screen; at 10 µM.
Experiment [5] addresses Mitogen-activated protein kinase 7 (Homo sapiens) (UniProt Q13164). As to the kind of experiment: Gal4-ERK5 driven luciferase induction – cell-based, HTS, primary screen (AID 1508626;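 active = luciferase signal above three times the same-plate solvent-only control wells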;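 also: luciferase driven by Gal4-ERK5 fusion binding five Gal4 sites before minimal TATA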). To be noted: HeLa Gal4-ERK5 transactivation, 18 h, at 5 µM, stronger effect = higher value.
Experiment [6] in a line: compounds altering HSF1 focus formation in cells – imaging, Selleck Cancer Library (AID 1347162; in the data active = plate-normalised HSF1 focus index below about 0.46). To be noted: human cells, HSF1 nuclear foci imaging, at 10 µM; SSMD: measured here: HSF1 foci SSMD mean; cell count: measured here: cell number; plate-normalised HSF1 focus index: stronger effect = lower value.
Setting [7] is: measured here: epithelial PC-3E GFP cell survival.
Where [8] appears, read: measured here: mesenchymal TEM4-18 mCherry cell survival.
The mark [9] stands for this setting: stronger effect = lower value, cell number ratio, induced over uninduced.
[10] abbreviates: measured here: relative caspase fold change +Dox/-Dox.
Setting [11] is: measured here: total cells with miR-34 induction, stronger effect = lower value.
Where [12] appears, read: measured here: total cells without miR-34 induction.

Several values for one entry are separate records, joined by “and”; a condition that tells them apart may be missing. Identical values can stand only once. Activity calls are given as the source filed them. Rule as the data show it, unless noted: active = parasite load remaining mostly below about 12% (no sharp cut-off); inactive = mostly above about 10%. Numbered stars: 1 amine (or outer) side, 2 acyl side, 3 side chain; on linkers, the order of the positions; unused ones are H or OH. Bridge positions count the residues as written; N and C are the ends. Square brackets hold non-standard residues; d marks the D form. Peptide text beside a SMILES is read from it. * marks the point of attachment. ξ: configuration not given here. ΔAla(E,3-NHCONH2) = NC(=O)N/C=C(/N)C(=O)O; X1 = NC1=NCCC(C(N[*:1])C(=O)[*:2])N1; ξβ3hOrn = NCCCC(N)CC(=O)*; Orn = NCCC[CH](N)C(=O)O; Dap = NC[CH](N)C(=O)O

Mitogen-activated protein kinase 7 (Homo sapiens), sequence (Q13164 whole entry, looked up, the tested form may be a part): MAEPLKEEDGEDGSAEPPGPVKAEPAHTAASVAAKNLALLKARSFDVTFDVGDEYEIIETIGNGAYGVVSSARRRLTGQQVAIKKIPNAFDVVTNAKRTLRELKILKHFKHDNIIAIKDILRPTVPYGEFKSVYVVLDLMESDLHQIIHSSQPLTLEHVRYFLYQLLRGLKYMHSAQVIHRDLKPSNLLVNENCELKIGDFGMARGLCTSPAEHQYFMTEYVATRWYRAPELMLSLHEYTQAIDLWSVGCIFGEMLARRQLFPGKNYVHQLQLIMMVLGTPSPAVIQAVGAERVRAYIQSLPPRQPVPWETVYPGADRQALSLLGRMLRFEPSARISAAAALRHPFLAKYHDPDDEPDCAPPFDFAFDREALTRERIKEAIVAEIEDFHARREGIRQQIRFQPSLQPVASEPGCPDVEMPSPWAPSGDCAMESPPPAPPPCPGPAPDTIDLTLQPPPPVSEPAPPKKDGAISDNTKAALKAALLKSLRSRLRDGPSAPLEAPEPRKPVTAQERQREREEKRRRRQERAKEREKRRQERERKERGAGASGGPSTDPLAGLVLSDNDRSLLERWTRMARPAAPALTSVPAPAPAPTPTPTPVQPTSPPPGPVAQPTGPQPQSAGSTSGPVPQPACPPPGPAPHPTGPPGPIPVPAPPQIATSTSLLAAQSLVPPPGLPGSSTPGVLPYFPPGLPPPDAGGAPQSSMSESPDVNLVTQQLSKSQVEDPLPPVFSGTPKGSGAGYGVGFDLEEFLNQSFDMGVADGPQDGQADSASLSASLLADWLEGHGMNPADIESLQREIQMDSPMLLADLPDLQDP

With `CC(C)(C)NC(=O)[C@H]1CCC2C3CCC4NC(=O)C=C[C@]4(C)C3CC[C@@]21C` (stereo partly drawn), the parasite load remaining in experiment [1] is 30.5% (inactive). Besides, in experiment [1], the viability was 97.9%. Also, the red/green cell ratio (normalised) in experiment [2] was 1.12 (inactive). For the same compound, the values for the normalised cell number in experiment [2] (setting [7]) and in experiment [2] (setting [8]) were 0.62 and 0.69, respectively. Besides, the fold change in experiment [3] (setting [9]) was 0.895 (inactive); in experiment [3] (setting [10]) it was 2.7. The cell count in experiment [3] (setting [11]) was 11000; in experiment [3] (setting [12]), 12300.
On to `CC(=O)OC1CCC2C3CCc4cc(O)ccc4C3CCC12C` (stereo not drawn), for which, in experiment [1], the parasite load remaining was 37.6% (inactive) and 33.6% (inactive). Besides, in experiment [1], the viability was 66.8% and 98%. Further, in experiment [2], the red/green cell ratio (normalised) is 0.88 (inactive). The normalised cell number was found to be 1.2 in experiment [2] (setting [7]) and 1.05 in experiment [2] (setting [8]). Further, the fold change in experiment [3] (setting [9]) was 0.907 (inactive); in experiment [3] (setting [10]), 3.29. For the same compound, the values for the cell count in experiment [3] (setting [11]) and in experiment [3] (setting [12]) were 8630 and 9520, respectively.
On to `CC1C/C=C/C=C/C=C/C=C/C(O[C@@H]2O[C@H](C)[C@@H](O)[C@H](N)[C@@H]2O)CC2OC(O)(CC(O)CC3OC3/C=C/C(=O)O1)CC(O)C2C(=O)O` (stereo partly drawn), for which, in experiment [1], the parasite load remaining was 78.2% (inactive). Further, the viability in experiment [1] came to 102%. Moreover, in experiment [2], the red/green cell ratio (normalised) is 1.02 (inactive). Besides, the normalised cell number in experiment [2] (setting [7]) was 1.04; in experiment [2] (setting [8]), 1.06. In addition, the fold change is 0.858 (inactive) in experiment [3] (setting [9]) and 2.95 in experiment [3] (setting [10]). The values for the cell count in experiment [3] (setting [11]) and in experiment [3] (setting [12]) were 11800 and 13800, respectively.
Turning to `CC(C)=CCC/C(C)=C/COc1ccc2ccc(=O)oc2c1`, the red/green cell ratio (normalised) in experiment [2] was 1.07 (inactive). The normalised cell number came out at 0.93 in experiment [2] (setting [7]) and 0.99 in experiment [2] (setting [8]). Moreover, the compound was classed as inactive in experiment [4]. Besides, the luciferase signal in experiment [5] is 76 AU (inactive).
For `COCC1=C(C(=O)OC(C)OC(=O)OC(C)C)N2C(=O)[C@@H](NC(=O)/C(=N/OC)c3csc(N)n3)[C@H]2SC1` (stereo partly drawn), the parasite load remaining in experiment [1] is 42.3% (inactive). The viability in experiment [1] was 194%. In addition, in experiment [2], the red/green cell ratio (normalised) is 1.05 (inactive). In addition, the values for the normalised cell number in experiment [2] (setting [7]) and in experiment [2] (setting [8]) were 0.94 and 0.99, respectively. The fold change was 0.924 (inactive) in experiment [3] (setting [9]) and 3.66 in experiment [3] (setting [10]). Moreover, the cell count in experiment [3] (setting [11]) was found to be 12100; in experiment [3] (setting [12]) it was 13100.
Take `CC(=O)S[C@@H]1CC2=CC(=O)CC[C@]2(C)[C@H]2CC[C@@]3(C)[C@@H](CC[C@@]34CCC(=O)O4)C12` (stereo partly drawn): the parasite load remaining in experiment [1] was 56.6% (inactive) and 46.1% (inactive). The viability in experiment [1] is 72.6% and 88.2%. The red/green cell ratio (normalised) in experiment [2] is 1.24 (inactive). Moreover, the figures for the normalised cell number in experiment [2] (setting [7]) and in experiment [2] (setting [8]) were 1 and 1.25, respectively. Further, the fold change in experiment [3] (setting [9]) is 0.863 (inactive); in experiment [3] (setting [10]), 2.19. For the same compound, the cell count in experiment [3] (setting [11]) was determined as 10200; in experiment [3] (setting [12]), 11900.
As for `CC1(C)O[C@@H]2CC3C4C[C@H](F)C5=CC(=O)C=C[C@]5(C)[C@@]4(F)[C@@H](O)C[C@]3(C)[C@]2(C(=O)CO)O1` (stereo partly drawn), the parasite load remaining in experiment [1] was 74.8% (inactive). Moreover, in experiment [1], the viability amounted to 92.9%. In experiment [2], the red/green cell ratio (normalised) was 1.12 (inactive). Also, the results for the normalised cell number in experiment [2] (setting [7]) and in experiment [2] (setting [8]) were 1.2 and 1.35, respectively. Further, the fold change in experiment [3] (setting [9]) was 0.898 (inactive); in experiment [3] (setting [10]), 0.891. Besides, the values for the cell count in experiment [3] (setting [11]) and in experiment [3] (setting [12]) were 7030 and 7830, respectively.
`CC(=O)O[C@@]12CO[C@@H]1C[C@H](O)[C@@]1(C)C(=O)[C@H](O)C3=C(C)[C@@H](OC(=O)[C@H](O)[C@@H](NC(=O)OC(C)(C)C)c4ccccc4)C[C@@](O)([C@@H](OC(=O)c4ccccc4)C12)C3(C)C` (stereo partly drawn): the red/green cell ratio (normalised) in experiment [2] is 1.12 (inactive). The normalised cell number in experiment [2] (setting [7]) was 0.16. In addition, in experiment [2] (setting [8]), the normalised cell number turned out to be 0.18. Moreover, in experiment [6], the SSMD was 1.92, the cell count worked out at 6830 and the plate-normalised HSF1 focus index was 1.1 (inactive).
On to `CO/N=C(\C(=O)NC1C(=O)N2C(C(=O)OCOC(=O)C(C)(C)C)=C(/C=C\c3scnc3C)CSC12)c1csc(N)n1` (stereo not drawn), for which the parasite load remaining in experiment [1] is 101% (inactive) and 42.8% (inactive). Further, the viability in experiment [1] was 81.5% and 105%. The red/green cell ratio (normalised) in experiment [2] is 0.92 (inactive). For the same compound, the normalised cell number in experiment [2] (setting [7]) worked out at 1.21; in experiment [2] (setting [8]) it was 1.12. Besides, the fold change in experiment [3] (setting [9]) is 0.904 (inactive); in experiment [3] (setting [10]), 4.33. Further, the cell count in experiment [3] (setting [11]) turned out to be 11600; in experiment [3] (setting [12]) it was 12800.
In the case of `O=C(N[C@@H](CO)[C@H](O)c1ccc([N+](=O)[O-])cc1)C(Cl)Cl`, the parasite load remaining in experiment [1] is 85.6% (inactive) and 68.5% (inactive). The viability in experiment [1] is 77.9% and 95.2%. In experiment [2], the red/green cell ratio (normalised) is 0.9 (inactive). Moreover, the figures for the normalised cell number in experiment [2] (setting [7]) and in experiment [2] (setting [8]) were 1.15 and 1.04, respectively. The fold change in experiment [3] (setting [9]) is 1 (inactive); in experiment [3] (setting [10]), 1.84. Further, the cell count in experiment [3] (setting [11]) and in experiment [3] (setting [12]) was 11600 in each case.
For the compound `NCCCC(N)CC(=O)NCC1NC(=O)C(CO)NC(=O)C(N)CNC(=O)C(C2CCN=C(N)N2)NC(=O)/C(=C\NC(N)=O)NC1=O` (stereo not drawn) (H-[Dap]S[Dap](ξβ3hOrn)[ΔAla(E,3-NHCONH2)][X1]; lactam 1-C; configuration not given here), the parasite load remaining in experiment [1] was 84% (inactive) and 54.2% (inactive). Moreover, the viability in experiment [1] is 74.9% and 94.9%. For the same compound, the red/green cell ratio (normalised) in experiment [2] is 0.98 (inactive). The normalised cell number in experiment [2] (setting [7]) is 1.11; in experiment [2] (setting [8]), 1.09. The fold change in experiment [3] (setting [9]) is 0.856 (inactive); in experiment [3] (setting [10]) it was 1.07. For the same compound, the results for the cell count in experiment [3] (setting [11]) and in experiment [3] (setting [12]) were 11300 and 13200, respectively.
For the compound `CCCCCC(O)C1C(=O)OC(C)C(O)/C=C/C=C/C=C/C=C/C=C(\C)C(O)CC(O)CC(O)CC(O)CC(O)CC(O)CC1O` (stereo not drawn), the parasite load remaining in experiment [1] was 18% (inactive). Further, the viability in experiment [1] stood at 94.9%. Also, the red/green cell ratio (normalised) in experiment [2] was 1.13 (inactive). The normalised cell number is 0.84 in experiment [2] (setting [7]) and 0.95 in experiment [2] (setting [8]). For the same compound, the figures for the fold change in experiment [3] (setting [9]) and in experiment [3] (setting [10]) were 0.935 (inactive) and 2.39, respectively. The cell count in experiment [3] (setting [11]) is 11500; in experiment [3] (setting [12]), 12300.
For `CS(=O)(=O)c1ccc(C(O)[C@H](CF)NC(=O)C(Cl)Cl)cc1` (stereo partly drawn), the parasite load remaining in experiment [1] was 50.1% (inactive). The viability in experiment [1] was determined as 102%. Further, in experiment [2], the red/green cell ratio (normalised) was 0.78 (inactive). Also, the normalised cell number was determined as 0.91 in experiment [2] (setting [7]) and 0.71 in experiment [2] (setting [8]). Also, the fold change was 0.945 (inactive) in experiment [3] (setting [9]) and 2.12 in experiment [3] (setting [10]). Besides, the cell count in experiment [3] (setting [11]) turned out to be 10700; in experiment [3] (setting [12]) it was 11400.
As for `CC(C)CC1NC(=O)C(CCCN)NC(=O)C(C(C)C)NC(=O)C(Cc2ccc(O)cc2)NC(=O)C(CCC(=O)O)NC(=O)C(CC(=O)O)NC(=O)C(Cc2ccccc2)NC(=O)C(Cc2ccccc2)NC(=O)C2CCCN2C(=O)C(Cc2ccccc2)NC1=O` (stereo not drawn) (cyclo(DEYV[Orn]LFPFF); configuration not given here), the parasite load remaining in experiment [1] was 7.69% (inactive) and 0.08% (inactive). Besides, in experiment [1], the viability is 49.2% and 36.8%. Besides, the red/green cell ratio (normalised) in experiment [2] was 0.75 (inactive). Besides, the normalised cell number in experiment [2] (setting [7]) turned out to be 0.47; in experiment [2] (setting [8]) it was 0.35. For the same compound, the fold change was 1.12 (inactive) in experiment [3] (setting [9]) and 0.824 in experiment [3] (setting [10]). For the same compound, the cell count was 1510 in experiment [3] (setting [11]) and 1350 in experiment [3] (setting [12]).
For `CC(=O)OCC(=O)[C@@]1(O)CCC2C3CCC4=CC(=O)CC[C@]4(C)[C@@]3(F)[C@@H](O)C[C@@]21C` (stereo partly drawn), the parasite load remaining in experiment [1] was 127% (inactive) and 70.7% (inactive). Moreover, the viability in experiment [1] is 75.9% and 93.9%. In addition, in experiment [2], the red/green cell ratio (normalised) is 1.57 (inactive). The normalised cell number in experiment [2] (setting [7]) was determined as 0.85; in experiment [2] (setting [8]), 1.34. The results for the fold change in experiment [3] (setting [9]) and in experiment [3] (setting [10]) were 0.879 (inactive) and 1.47, respectively. For the same compound, the cell count in experiment [3] (setting [11]) is 6890; in experiment [3] (setting [12]), 7830.

Source of the values: PubChem BioAssay.
